{"source": "PubChem BioAssay (NCATS)", "note": "Results filed as inconclusive are left out. Activity calls are given as the source filed them. Calls come from the whole dose curve; as a rule, active = well fitted inhibition curve with a large enough effect; inconclusive = small, poorly fitted or top-dose-only effect; inactive = no such curve, though single readings can be large or run the other way. % is set by controls: 0 for no effect and ±100 for the full control effect; potency is the fitted concentration of half-maximal effect."}
{"target": "Aldehyde dehydrogenase 1A1 (Homo sapiens) (UniProt P00352)", "assay": "qHTS for Inhibitors of the Aldehyde Dehydrogenase Family (ALDH1A1) Confirmatory screens (AID 2061316); note: nearly all actives have a fitted effect of over 65% in size", "settings": "ALDH inhibition qHTS; series mostly up to 47.3 µM; activity change, negative = inhibition: at the top concentration"}
{"smiles": "CCc1ccc(-n2c(=O)c3cccnc3n2CC(=O)N(CC)c2cccc(C)c2)cc1", "Potency": "11.5 µM (active)"}
{"smiles": "CN(Cc1ccc(-c2ccc(C#N)cc2)o1)c1ccc(N2CCN(C(=O)OC(C)(C)C)CC2)cc1", "Potency": "11.3 µM (active)"}
{"smiles": "O=C(CSc1nc2ncccc2o1)Nc1ccc(Cl)cc1F", "activity change, negative = inhibition": "-20.4% (inactive)"}
{"smiles": "Cc1ccc(OCCn2c(CCNC(=O)c3ccccc3N)nc3ccccc32)cc1", "Potency": "7.12 µM (active)"}
{"smiles": "CN(C)CCCNc1cc(O)c2ncccc2c1", "Potency": "4 µM (active)"}
{"smiles": "Cc1ccnc(NC(=S)N2CCN(c3ccc(Cl)cc3Cl)CC2)c1", "Potency": "7.98 µM (active)"}
{"smiles": "Cc1cc(NC(=O)Nc2nnc(-c3ccncc3)s2)ccc1Br", "Potency": "12.7 µM (active)"}
{"smiles": "CCc1ccc(-c2nn3c(C)nnc3s2)cc1NC(=O)c1ccc(-c2cccc(Cl)c2)o1", "Potency": "5.04 µM (active)"}
{"smiles": "CCn1cnc2c(Nc3ccc(CC(=O)N=C(N)N)cc3)nc(C#N)nc21", "activity change, negative = inhibition": "-9.41% (inactive)"}
{"smiles": "O=C(NCc1ccc2c(c1)OCO2)c1csc(N2CCN(c3ccc(F)cc3)CC2)n1", "Potency": "4.47 µM (active)"}
{"smiles": "CCOC(=O)Cn1c(=O)oc2cc(S(=O)(=O)N3CCN(c4ccc(Cl)cc4)CC3)ccc21", "activity change, negative = inhibition": "-5.66% (inactive)"}
{"smiles": "Cc1cc(N(C)S(=O)(=O)c2ccc(NC(=O)Cc3ccc(Cl)c(Cl)c3)cc2)no1", "Potency": "12.7 µM (active)"}
{"smiles": "Cc1ccc(NS(=O)(=O)c2cc3c(cc2-c2ccco2)NC(=O)CO3)cc1C", "Potency": "11.3 µM (active)"}
{"smiles": "CC(=O)Nc1sc2c(c1-c1ccc(N3CCN(C)CC3)cc1)CCNC2", "activity change, negative = inhibition": "-9.01% (inactive)"}
{"smiles": "CC(C)(O)c1ccccc1CC[C@H](SCC1(CC(=O)O)CC1)c1cccc(/C=C/c2ccc3ccc(Cl)cc3n2)c1", "Potency": "22.5 µM (active)"}
{"smiles": "O=C(NCC(=O)N1CCC(c2ccccc2)CC1)c1cccc(-c2ccc(C(F)(F)F)cc2)c1", "activity change, negative = inhibition": "-6.01% (inactive)"}
{"smiles": "CC(=O)Nc1sc2c(c1-c1ccc(N(C)C)cc1)CCNC2", "Potency": "11.3 µM (active)"}
{"smiles": "Cc1cccc(NC(=O)N2CC(Oc3ccc(-c4nc(C)no4)cc3)C2)c1", "activity change, negative = inhibition": "-27.7% (inactive)"}
{"smiles": "COC(=O)c1ccnc(NCc2ccc(O)c3ncccc23)c1", "Potency": "11.3 µM (active)"}
{"smiles": "CNc1sc(-c2cccc3ccccc23)nc1C#N", "Potency": "5.04 µM (active)"}
{"smiles": "O=C(Nc1cccc(Br)c1)c1cc(-c2ccc3c(c2)OCCO3)on1", "activity change, negative = inhibition": "-20.8% (inactive)"}
{"smiles": "COc1ccc(C2Nc3ccc(Cl)cc3C(=O)N2Cc2ccccc2)cc1COc1ccc(NC(C)=O)cc1", "note": "(centres undefined)", "Potency": "22.5 µM (active)"}
{"smiles": "CC(=O)Nc1sc2c(c1-c1ccco1)CCNC2", "Potency": "25.2 µM (active)"}
{"smiles": "Cc1nnc2ccc(N3CCC(NC(=O)c4cccc(C(F)(F)F)c4)CC3)nn12", "activity change, negative = inhibition": "-2.19% (inactive)"}
